Hits are enriched below; roughly 3.3% of the tested compounds scored in any of these assays.
Tb PYK inh = inhibitors of Trypanosoma brucei pyruvate kinase | TbPYK enzyme, Kinase-Glo Plus ATP luminescence, 45 min | AID 624173 | Q57TT1 | Potency, µM (highest dose often 76.8 µM), for the others: at the highest dose activity, negative = inhibition, usual class: inhibitors | 410,000 compounds, 0.12% hits; also: % is scaled to controls: 0 for no effect and ±100 for the full control effect; nearly all actives have a fitted effect of over 50% in size
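TbPYK + substrate in 50 mM TEA pH 7.2, 100 mM KCl, 10 mM MgCl2, 0.05% BSA, 0.01% Tween-20; cpd pinned; ADP 130 uM final; 45 min RT; Kinase-Glo Plus 10 min; luminescence endpoint.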
SARS PLpro yeast = SARS-CoV PLP inhibition in yeast; S. cerevisiae expressing SARS-CoV PLpro, growth rescue; Potency, µM (top dose mostly 32.9 µM), for the others: at the highest dose activity, positive = growth rescue, actives largely listed as activators; 330,000 compounds, 0.19% hits; calls by dose curve; also: 0% is about no effect; nearly all actives have a fitted effect of over 55% in size
RE007 growth inh = less growth of the S. pombe RE007 Vpr strain; Potency, µM (series often up to 92.2 µM), for the others: at the highest dose activity change, negative = less growth, most hits filed as inhibitors; S. pombe RE007 Vpr strain, BacTiter-Glo ATP luminescence, 24 h; 360,000 compounds, 0.21% hits; active = well fitted falling curve with a large enough effect; inconclusive = small, poorly fitted or top-dose-only effect; inactive = no such curve, though single readings can be large or run the other way; also: % is scaled to controls: 0 for no effect and ±100 for the full control effect; nearly all actives have a fitted effect of over 50% in size
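Fission yeast RE007 carrying one integrated HIV-1 vpr copy, seeded at OD 0.01 in PMG+AL medium with 23 nL pinned compound. Grown 24 h at 30 degrees; viability read by BacTiter-Glo luminescence after 5 min.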
Sm TGR inh = S. mansoni TGR enzyme inhibition; Q962Y6; purified TGR, DTNB reduction, TNB absorbance 405 nm; Potency, µM (doses to about 114 µM), for the others: at the highest dose activity change, negative = inhibition, most hits filed as inhibitors; 360,000 compounds, 3% hits; AID 485364; also: % is scaled to controls: 0 for no effect and ±100 for the full control effect; nearly all actives have a fitted effect of over 60% in size
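First, TGR (20 nM dispensed) and NADPH were mixed with compound. Second, a 15 min room-temperature incubation followed. Third, further NADPH and then DTNB were added to start the reaction. Finally, TNB absorbance was monitored kinetically.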
NS1 function inh = inhibitors of influenza NS1 protein function; Potency, µM (titrated, usually from 46.1 µM), for inactives: at the highest dose activity, positive = more growth; 270,000 compounds, 0.4% hits; calls by dose curve; also: actives are rising curves; nearly all actives have a fitted effect of over 50% in size
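A cell-based growth assay was used: compounds that relieve NS1-induced slow growth of budding yeast raise OD600. Assay medium was yeast nitrogen base with ammonium sulphate and -URA supplement, pH 6.0, with 2% galactose.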
LmPK inh = inhibitors of Leishmania mexicana pyruvate kinase. purified LmPK, Kinase-Glo ATP luminescence, 1 h. Potency, µM (highest dose often 57.5 µM), for inactives: at the highest dose activity change, negative = inhibition, hits mostly inhibitors. AID 1721. 290,000 compounds, 0.37% hits; also: % is scaled to controls: 0 for no effect and ±100 for the full control effect
Target sequence (Q27686 whole entry, looked up): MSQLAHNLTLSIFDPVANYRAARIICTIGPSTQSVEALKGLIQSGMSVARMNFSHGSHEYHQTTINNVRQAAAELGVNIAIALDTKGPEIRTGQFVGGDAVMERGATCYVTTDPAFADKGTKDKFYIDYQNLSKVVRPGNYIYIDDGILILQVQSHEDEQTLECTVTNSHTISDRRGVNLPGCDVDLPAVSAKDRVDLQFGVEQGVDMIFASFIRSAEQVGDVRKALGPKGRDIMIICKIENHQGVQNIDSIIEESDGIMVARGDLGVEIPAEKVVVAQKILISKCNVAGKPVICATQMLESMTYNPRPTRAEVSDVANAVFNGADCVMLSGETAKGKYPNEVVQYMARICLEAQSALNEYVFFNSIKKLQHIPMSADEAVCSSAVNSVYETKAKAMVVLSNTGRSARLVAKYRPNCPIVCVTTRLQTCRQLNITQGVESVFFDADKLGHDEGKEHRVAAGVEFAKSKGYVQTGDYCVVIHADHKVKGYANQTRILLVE
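0.1 nM LmPK, 0.5 mM PEP, 0.1 mM ADP; 50 mM imidazole pH 7.2, 7 mM MgCl2, 50 mM KCl; 1 h RT. Kinase-Glo luminescence readout, normalized to no-enzyme (full inhibition) and uninhibited wells.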
An asterisk follows results filed as active; u = inconclusive; x = not tested or not shown; [ ] = remark or other dose. Unless noted, calls follow the shape of the dose curve; as a rule, active = well fitted curve in the direction sought with a large enough effect; inconclusive = small, poorly fitted or top-dose-only effect, or another doubt; inactive = no such curve, though single readings can be large; an effect the other way counts as inactive or inconclusive. Potency is read from the fitted curve at half-maximal effect.

SMILES	Tb PYK inh	SARS PLpro yeast	RE007 growth inh	Sm TGR inh	NS1 function inh	LmPK inh
Cc1ccc(NC(=O)CC2SC3=NCCCN3C2=O)c(C)c1 (stereo unspecified)	9%	-11%	u	2.8µM*	-74%	-11%
COc1ccc(N(Cc2cccs2)C(=O)COc2cc(C)c(Cl)c(C)c2)cc1	2%	x	x	-1%	x	x
CN(C)c1nc(N)nc(/C(C#N)=C/C2CC3C=CC2C3)n1 (stereo unspecified)	-4%	-2%	0%	40µM*	7%	-1%
Cc1cccc(OCC(=O)NNC(=O)CCCCC(=O)NNC(=O)COc2cccc(C)c2)c1	9%	1%	26%	-3%	24%	2%
Cc1ccc(CNC(=O)CN2C(=O)COc3ccc(S(=O)(=O)N4CCCCC4)cc32)o1	-2%	0%	13%	25µM*	3%	6%
COc1cccc(C(=O)COC(=O)C2CC3CCCC(C2)C3=O)c1 (stereo unspecified)	-3%	-2%	2%	-1%	x	x
CCOc1ccc(NS(=O)(=O)c2ccc3c(c2)NC(=O)CCS3)cc1	0%	x	x	3%	x	x
COC(=O)C1=C(C)NC2=C(C(=O)CCC2)C1c1ccsc1 (stereo unspecified)	x	-11%	x	6%	0%	-2%
O=C(O)C1Nc2c(cccc2C(F)(F)F)C2C=CCC12 (stereo unspecified)	x	-1%	x	1.4µM*	7%	2%
O=C(CC1C(=O)NCCN1Cc1cccc(F)c1)NCCCN1CCCC1=O (stereo unspecified)	-5%	x	0%	0%	0%	5%
CCc1nn2c(-c3ccccc3OC)ccnc2c1-c1ccc(F)cc1	4%	x	x	2%	x	x
O=C(O)CCSc1ccccn1	-15%	1%	-17%	22%	1%	0%
CN(C)/C=N/C(=S)Nc1ccccc1Cl	-3%	-1%	3%	x	-7%	-4%
O=C(NCc1ccccc1Br)C1CCCN(C(=O)N2CCOc3ccccc32)C1 (stereo unspecified)	-14%	x	x	1%	x	x
CC(=O)NC(CCS(C)(=O)=O)C(=O)Nc1ccccc1 (stereo unspecified)	2%	-2%	22%	-8%	-2%	-3%
COc1ccccc1S(=O)(=O)Cc1ccc(C(=O)N2CCN(c3ccccn3)CC2)o1	-4%	-1%	-11%	28µM*	-7%	4%
CC(OC(=O)/C=C/c1ccco1)C(=O)NC1CCCCC1C (stereo unspecified)	-1%	-4%	8%	45µM*	x	x
CC1(C)CC(=O)C2=C(C1)O[C@@]1(CCCCN3C(=O)c4ccccc4C3=O)Cc3ccccc3C2O1	x	1%[6.58 µM]	x	-28%[22.9 µM]	-8%	-8%[11.5 µM]
CCC(=O)N1CCN(c2ccc(NC(=O)c3ccc([N+](=O)[O-])o3)cc2)CC1	-3%	-1%	-28%	28µM*	-1%	-3%
CCCc1cc(SCC(=O)Nc2c(C)n(C)n(-c3ccccc3)c2=O)n2c(nc3ccccc32)c1C#N	0%	-4%	5%	1.8µM*	19%	4%
O=C1OC(c2ccccc2)=C/C1=C/c1cccs1	-15%	-3%	-14%	-34%	-31%	-26%
O=C(NCCn1ccc2ccccc21)c1ccc(Cl)cc1	5%	x	x	-3%	x	x
Cc1scc(CN2CCN(c3ccc(F)cc3)CC2)c1C	-2%	x	x	3%	x	x
CC(C)(C)c1ccc(Oc2ccc(N)cn2)cc1	-7%	-1%	18%	13µM*	-2%	0%
Cc1cc(-c2ccccc2)nc2c(Br)c(=O)[nH]n12	-11%	1%	1%	45µM*	u	1%
SMILES	Tb PYK inh	SARS PLpro yeast	RE007 growth inh	Sm TGR inh	NS1 function inh	LmPK inh
CC1=CC(c2ccccc2)n2nc(NC(=O)CCCC(=O)O)nc2N1 (stereo unspecified)	3%	0%	10%	20µM*	0%	-1%
CCOc1ccc(NC(=O)CC2C(=O)N(c3ccccc3)C(=O)N2Cc2ccco2)cc1 (stereo unspecified)	-1%	-1%	8%	45µM*	-4%	0%
Cc1ccccc1-c1nc2cc(NC(=O)COc3ccc(F)cc3)ccc2o1	0%	x	x	1%	x	x
CC(=O)Nc1ccc(C(=O)NCCc2ccccc2)cc1	-5%	-19%	-4%	5µM*	-2%	-1%
CC[N+]1(C)CCC(O)(c2ccc(OC)cc2)C(C(=O)c2ccc(OC)cc2)C1 (stereo unspecified)	-11%	x	40µM*	x	x	x
CCN=c1sc(C(=O)NCCc2ccccc2)cc(=O)n1CC	-12%	-7%	-6%	20µM*	-51%	3%
CN(C)CCN(C(=O)c1ccc(N2C(=O)CCC2=O)cc1)c1nc2cc3c(cc2s1)OCCO3	x	-1%	x	35µM*	x	0%
O=C(Nc1nc2n(n1)C(c1ccc(F)cc1)C=C(c1ccc(Cl)cc1)N2)c1ccco1 (stereo unspecified)	-11%	x	x	0%	x	x
COc1cc2[nH]c(Cl)c([N+](=O)[O-])c2cc1OC	u	9%	5%	2µM*	8%	2%
Cc1cc(Sc2nnc(N)s2)c2ccccc2n1	-2%	-1%	11%	4µM*	10%	-5%
CC(C)(C)c1cc(CN2CCCCC2)cc(C(C)(C)C)c1O	x	1%	x	45µM*	5%	-1%
Cc1ccc(-n2ncc(C(=O)Nc3cc(Cl)cc(Cl)c3)c2C2CCNCC2)cc1C	4%	4%	20%	6%	x	0%[11.5 µM]
C[C@@H](NC(=O)C1(N)CCCC1)C(=O)O	x	x	x	x	-3%	x
O=C(/C=C/c1ccco1)NCc1ccco1	-4%	1%	21%	4µM*	2%	6%
Cc1cc(=O)n2nc(N3CCC(C(=O)Nc4ccc(Br)c(C)c4)CC3)sc2n1	-2%	x	x	-3%	x	x
Nc1ccccc1C(=O)OCC(=O)c1ccc2c(c1)OCCO2	-19%	5%	-15%	28%	13%	14µM*
CCC(=NCc1cccnc1)c1c(O)n(-c2ccccc2C)c(=O)[nH]c1=O	-7%	0%	0%	1%	2%	2%
O=C1C2ON(c3ccccc3)C(c3ccccc3F)C2C(=O)N1c1ccccc1 (stereo unspecified)	-1%	-5%	-4%	0%	-45%	-3%
Cc1cc(Sc2nnc(/N=C/N(C)C)s2)c2ccccc2n1	-1%	-3%	7%	3.5µM*	-40%	1%
O=C(O)COc1ccccc1C1C2C(=O)N(c3ccccc3)C(=O)C2ON1c1ccccc1 (stereo unspecified)	-8%	6%	-5%	22µM*	-1%	3%
CCOCc1cc(CN2CCN(c3cccc(C(F)(F)F)c3)CC2)c(O)c2ncccc12	4%	x	x	-17%	x	x
